From PubChem
Shiga toxin inh = inhibitors of Shiga toxin in Vero cells; Vero cells, Shiga toxin protein synthesis inhibition reporter; actives 9.2% (n = 290,000); inhibition, % at 38.7 µM; in the data active means inhibition mostly above about 28%, no sharp cut-off; inactive means mostly below about 43%; further: 0% is about no effect
LmPK inhibitor = blocks Leishmania mexicana pyruvate kinase activity | Q27686 | purified LmPK, Kinase-Glo ATP luminescence, 1 h | Potency, µM (top dose mostly 57.5 µM), for inactives: at the highest dose activity change, negative = inhibition, actives largely listed as inhibitors | actives 0.37% (n = 290,000) | AID 1721; further: potency means the concentration at half of the fitted maximal effect; on the % scale 0 is the no-effect control and ±100 the full control effect
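Purified LmPK (0.1 nM) converted ADP (0.1 mM) to ATP with PEP (0.5 mM) in imidazole buffer pH 7.2 with KCl and MgCl2, 1 h at room temperature. ATP was read by Kinase-Glo luminescence; data normalized to uninhibited and no-enzyme controls.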
RE007 growth inh = less growth of the S. pombe RE007 Vpr strain. actives 0.21% (n = 360,000). S. pombe RE007 Vpr strain, BacTiter-Glo ATP luminescence, 24 h. AID 651644. Potency, µM (titrated, usually from 92.2 µM), inactives show at the top dose activity change, negative = less growth, hits mostly inhibitors; active means well fitted falling curve with a large enough effect; inconclusive means small, poorly fitted or top-dose-only effect; inactive means no such curve, though single readings can be large or run the other way; further: potency means the concentration at half of the fitted maximal effect; on the % scale 0 is the no-effect control and ±100 the full control effect; nearly all actives have a fitted effect of over 50% in size
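Fission yeast RE007 carrying one integrated HIV-1 vpr copy, seeded at OD 0.01 in PMG+AL medium with 23 nL pinned compound. Grown 24 h at 30 degrees; viability read by BacTiter-Glo luminescence after 5 min.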
Tb PYK inh = T. brucei pyruvate kinase inhibition; Q57TT1; TbPYK enzyme, Kinase-Glo Plus ATP luminescence, 45 min; Potency, µM (titrated, usually from 76.8 µM), without a hit: at the highest dose activity, negative = inhibition, most hits filed as inhibitors; actives 0.12% (n = 410,000); AID 624173; further: potency means the concentration at half of the fitted maximal effect; on the % scale 0 is the no-effect control and ±100 the full control effect; nearly all actives have a fitted effect of over 50% in size
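Readout: single end-point luminescence (Kinase-Glo Plus, 10 min). Reaction conditions were TbPYK/substrate plus 130 uM ADP, 45 min at RT, pH 7.2 TEA buffer. No-enzyme wells served as controls, and data were normalized before concentration-response fitting.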
CHX counter = affects cycloheximide protein synthesis inhibition readout, counter-screen | AID 2314 | max response, % | cell reporter, cycloheximide protein synthesis inhibition counterscreen | actives 12% (n = 300,000); in the data active means max response mostly above about 13%, no sharp cut-off; inactive means mostly below about 14%; further: read at 38.3 µM for the half of the compounds with a filed dose; 0% is about no effect
Giardia FBPA inh = Giardia lamblia aldolase inhibition | A8B2U2 | purified Giardia FBPA | Potency, µM (titrated, usually from 59.6 µM), inactives show top-dose activity, negative = inhibition, usual class: inhibitors | actives 0.71% (n = 290,000) | AID 2451; further: potency means the concentration at half of the fitted maximal effect; on the % scale 0 is the no-effect control and ±100 the full control effect; nearly all actives have a fitted effect of over 55% in size
Target sequence (A8B2U2 whole entry, looked up): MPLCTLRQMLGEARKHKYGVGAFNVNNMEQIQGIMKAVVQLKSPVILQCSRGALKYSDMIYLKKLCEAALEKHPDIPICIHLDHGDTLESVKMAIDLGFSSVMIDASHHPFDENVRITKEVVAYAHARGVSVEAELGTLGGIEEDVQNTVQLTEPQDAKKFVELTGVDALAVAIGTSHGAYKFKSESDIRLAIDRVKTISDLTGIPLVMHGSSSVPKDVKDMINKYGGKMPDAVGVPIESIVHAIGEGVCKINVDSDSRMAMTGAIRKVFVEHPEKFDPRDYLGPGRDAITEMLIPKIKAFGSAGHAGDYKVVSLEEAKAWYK
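Giardia FBPA (40 nM reagent) was preincubated 10 min at RT with compound (up to 57.5 uM final), then substrate plus GAPDH/TPI/NAD/arsenate coupling system with diaphorase/resazurin was added; resorufin fluorescence (525/598 nm) was read after 20 min.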
The depositor's hits bear a star; ? = inconclusive; . = no result given; [ ] = dose if it differs, or a comment. The sample as a whole holds a higher share of hits than the screen did. Unless noted, the call rests on the fitted dose curve; in most records, active means well fitted curve in the direction sought with a large enough effect; inconclusive means small, poorly fitted or top-dose-only effect, or another doubt; inactive means no such curve, though single readings can be large; an effect the other way counts as inactive or inconclusive.

SMILES	Shiga toxin inh	LmPK inhibitor	RE007 growth inh	Tb PYK inh	CHX counter	Giardia FBPA inh
Brc1cccc(OCCSc2ncccn2)c1	44*	-1%	-13%	-20%	33*	-1%
CCOc1ccc(/C=C2\SC(=S)NC2=O)cc1OC	41*	14µM*	-23%	-10%	14*	8%
COc1ccc(CNC(=O)C(=O)NCC(c2cccnc2)N2CCN(c3ccccc3)CC2)cc1 (stereo not drawn)	.	.	.	7%	.	.
CCOC(=O)N1CCN(C(=O)c2ccc(NC(=O)c3ccc(C)cc3)cc2)CC1	34	1%	1%	-1%	31*	1%
CCC(=O)NCc1csc(-c2cccs2)n1	28	-9%	13%	5%	24*	5%
CCc1ccc(NC(=O)CCc2c(C)n(C)c3cc(-c4ccccc4C)nn3c2=O)cc1	.	.	.	-2%	.	.
NC(=O)c1cc(S(=O)(=O)N2CC=C(c3ccccc3)CC2)cs1	-6	-2%	-6%	-3%	-4	.
COc1ccccc1C(=O)NCCSCc1c(F)cccc1Cl	25	0%	0%	2%	23*	4%
C/C(=N/OC(=O)c1ccccc1)c1oc(C)nc1C	64*	?	-7%	-11%	51*	2%
O=C(NC(c1ccc(Cl)cc1)c1c(O)ccc2ccccc12)c1ccccc1 (stereo not drawn)	-4	0%	9%	2%	33*	-8%
CCOc1ccccc1/C=N/Nc1cc(C)nc2ccc(C)cc12	.	-1%	-7%	0%	14	2%
CC(=O)N1CCCc2cc(S(=O)(=O)N3CCCC(C(=O)NC(C)C)C3)ccc21 (stereo not drawn)	.	.	.	4%	.	.
CCC(C)NC(=O)c1cc(-c2ccc3c(c2)OCO3)on1 (stereo not drawn)	57*	-6%	-11%	-5%	38*	1%
COc1ccc(C(=O)Nc2cnc(NC(=O)c3cccs3)cc2C)cc1	60	-6%	3%	1%	46*	-12%
Cc1ccc(NS(=O)(=O)c2ccc(-c3ccc(=O)[nH]n3)o2)cc1Cl	2	5%	11%	1%	2	-6%
O=C(Nc1ccc(Cl)c(Cl)c1)Oc1ccc(NC(=O)c2ccco2)cc1	23	1%	-23%	-3%	22*	-2%
COC(=O)[C@H](Cc1ccccc1)NC(=O)N1CCC(C)CC1	-10	1%	5%	2%	9	2%
Cc1onc(-c2ccccc2)c1-c1ccnn1S(=O)(=O)c1ccc(Cl)cc1	88*	2%	-3%	2%	44*	-14%
O=C(Nc1ccc2c(c1)OCCO2)c1cnc2ccccn2c1=O	.	.	-9%	3%	.	.
Cc1ccc(S(=O)(=O)NCC(=O)N(CC(=O)NCC2CCCO2)Cc2ccco2)cc1 (stereo not drawn)	29	3%	7%	5%	10*	-2%
c1ccc(OCCn2c(COc3ccccc3)nc3ccccc32)cc1	.	.	.	-1%	.	.
CC(=O)OC[C@@H]1O[C@H](C/C=N\O[C@@H](C)c2cn([C@H]3COC[C@H]3O)nn2)C=C[C@@H]1OC(C)=O	.	.	.	.	.	1%[12.9 µM]
CCCNC(=O)c1ccc(COc2ccc(C(C)(C)C)cc2)o1	94*	4%	0%	-2%	40*	6%
CC(C)Oc1ccc(CN2CCc3nc(Nc4ccc5c(c4)OCCO5)ncc3C2)cc1	.	.	.	3%	.	.
O=C(COc1ccc2ccccc2c1)NNC(=O)c1ccccc1	-5	7%	1%	4%	-4	7%
SMILES	Shiga toxin inh	LmPK inhibitor	RE007 growth inh	Tb PYK inh	CHX counter	Giardia FBPA inh
Cc1ccc(C(=O)c2ccccc2C(=O)OCC(=O)Nc2ccc(SC(F)F)cc2)cc1	49	-6%	14%	-1%	16*	-10%
Cc1ccnc(-n2c(C)nc3ccccc3c2=O)c1	44	1%	14%	-3%	12*	0%
NS(=O)(=O)c1ccc(N=NN2CCCCC2)cc1	56*	0%	-15%	6%	52*	2%
COC(=O)CCCNC(=O)c1ccc(OC2CCN(CCc3ccccc3)CC2)cc1	21	5%	1%	-1%	12	3%
CCN1/C(=C/c2ccc3cc(C)cc(C)c3[n+]2CC)Sc2cc(C)ccc21	-16	-10%	?	-16%	3	-1%
O=C(NC1CCCCCCC1)c1ccco1	43*	-6%	?	1%	18*	1%
C=CCn1c(C)cc(C(=O)CSc2ccc(NC(C)=O)cc2)c1C	114*	0%	1%	2%	43*	5%
COc1ccc(-c2cc(C(=O)OCC(=O)c3c(N)n(C)c(=O)n(C)c3=O)c3ccccc3n2)cc1	3	4%	-13%	-1%	-2	-4%
